According to the supplement of paper PMC6555819:

How the values were obtained:
Assay in all cases: PBM binding z-score (relative to random genomic background probes); higher = stronger binding; sequences stand for … in GC…GCGATTGACAGCGTAGAATGAAGG
[1] = tested on: PPARg:RXRa DBDmut IVT, anti-RXR (DBD mutation: RXRa K156A/R161A, NR concentration 270 nM, RXRa partner concentration 90 nM)
Summary of the method: (§1)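 On custom Agilent 4×180K arrays, double-stranded probes with 34-nt variable regions carried direct-repeat seeds, single-nucleotide variants, half-site ablations or random human genomic background. Ligand-free nuclear receptor dimers were applied for 1 h, and binding was read with antibodies against each partner (one per run). Binding z-scores come from regression-normalized fluorescence, with the random background probes as reference.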

[2] = tested on: PPARg:RXRa IVT, anti-PPARg (NR concentration 270 nM, RXRa partner concentration 90 nM)
Summary of the method: as §1

[3] = tested on: PPARg DBDmut:RXRa IVT, anti-PPARg (DBD mutation: PPARg1 K132A/R137A, NR concentration 270 nM, RXRa partner concentration 90 nM)
Summary of the method: as §1

[4] = tested on: PPARg DBDmut IVT, anti-PPARg (DBD mutation: PPARg1 K132A/R137A, NR concentration 270 nM)
Summary of the method: as §1

[5] = tested on: PPARg homodimer (NR concentration 180 nM)
Summary of the method: as §1

[6] = tested on: PXR:RXRa (NR concentration 270 nM, RXRa partner concentration 90 nM)
Summary of the method: as §1

[7] = tested on: PXR homodimer (NR concentration 270 nM)
Summary of the method: as §1

[8] = tested on: RARa:RXR (NR concentration 270 nM, RXRa partner concentration 90 nM)
Summary of the method: as §1

[9] = tested on: RARa homodimer (NR concentration 270 nM)
Summary of the method: as §1

[10] = tested on: RARb:RXRa (NR concentration 270 nM, RXRa partner concentration 90 nM)
Summary of the method: as §1

[11] = tested on: RARb homodimer (NR concentration 270 nM)
Summary of the method: as §1

[12] = tested on: RARg:RXRa (NR concentration 270 nM, RXRa partner concentration 90 nM)
Summary of the method: as §1

[13] = tested on: RARg homodimer (NR concentration 270 nM)
Summary of the method: as §1

[14] = tested on: RXRa DBDmut IVT, anti-RXR (DBD mutation: RXRa K156A/R161A, NR concentration 90 nM)
Summary of the method: as §1

[15] = tested on: RXRa homodimer (NR concentration 180 nM)
Summary of the method: as §1

[16] = tested on: THRa:RXRa (NR concentration 90 nM, RXRa partner concentration 90 nM)
Summary of the method: as §1

[17] = tested on: THRa homodimer (NR concentration 90 nM)
Summary of the method: as §1

[18] = tested on: VDR homodimer (NR concentration 270 nM)
Summary of the method: as §1

[19] = tested on: VDR:RXRa (NR concentration 270 nM, RXRa partner concentration 90 nM)
Summary of the method: as §1

Row | Sequence | PBM binding z-score [1] | PBM binding z-score [2] | PBM binding z-score [3] | PBM binding z-score [4] | PBM binding z-score [5] | PBM binding z-score [6] | PBM binding z-score [7] | PBM binding z-score [8] | PBM binding z-score [9] | PBM binding z-score [10] | PBM binding z-score [11] | PBM binding z-score [12] | PBM binding z-score [13] | PBM binding z-score [14] | PBM binding z-score [15] | PBM binding z-score [16] | PBM binding z-score [17] | PBM binding z-score [18] | PBM binding z-score [19]
1 | CAAACTAGGTCAAGGTCAAAGTAGGTTTGTGCCA | 8.75 | 8.96 | 4.01 | 3.69 | 5.67 | 5.46 | 2.97 | 5.43 | 2.61 | 5.31 | 5.18 | 6.25 | 6.86 | 3.11 | 6.11 | 4.6 | 3.96 | 4.8 | –
2 | ATATGTAGGTTACCGGGTCATTCAGTTTGCGCAT | 8.02 | 8.28 | 6.4 | 4.2 | 3.3 | 4.35 | 9.95 | 4.52 | 0.996 | 2.76 | 3.18 | 3.85 | 2.52 | 1.45 | 4.15 | 3.37 | 2.38 | 4.17 | –
3 | CCTACAGGGCCAAGGTCATTGATCAGTCAAAGCA | 0.158 | 1.47 | -0.788 | -0.319 | 1.8 | 3.54 | 1.53 | 3.67 | 0.267 | 3.47 | 3.47 | 3.94 | 3.71 | 1.5 | 3.32 | 3.46 | 1.93 | 2.91 | –
4 | TCATATAGGTAATAGGTGAAAGTCGGTGTGGTAA | 4.73 | 4.33 | 0.889 | 1.42 | 1.61 | 0.866 | 0.435 | 1.56 | 1.65 | 0.581 | 0.632 | 0.482 | 0.284 | 1.59 | 1.53 | 0.534 | 0.384 | 0.435 | –
5 | ATCGAAAGGTCGTGAAGTGAGTATACAGAAAGGC | 0.0713 | 1.76 | 1.63 | 1.88 | 1.75 | 2.66 | 0.278 | 3.39 | 1.2 | 3.73 | 2.17 | 3.85 | 3.56 | 1.38 | 4.35 | 2.18 | 0.0261 | 1.02 | –
6 | TATACAGGATCAAAGGCCAGAGTACGAATGTCGA | 0.256 | 1.03 | 0.156 | 0.991 | 1.27 | 0.0724 | 0.338 | 0.0923 | 0.389 | 0.997 | 0.878 | 0.959 | 1.02 | -0.32 | 0.857 | -0.0517 | -0.472 | 0.376 | –
7 | CCTGCTAGGTCAATGGTCAGCTAAAGCAGCTCGC | 4.63 | 4.19 | -1.03 | -1.12 | 0.944 | 0.92 | -0.545 | 1.82 | -0.551 | 3.73 | 3.08 | 3.62 | 4.47 | 1.7 | 2.3 | 2.29 | 0.588 | 0.186 | –
8 | TAGCCTAGGTGATTGGGCCAGTATAGTACGCATC | 0.598 | 1.35 | -0.207 | -0.683 | -0.347 | -0.55 | -0.684 | -0.276 | -0.504 | -0.13 | -0.159 | -0.276 | -0.119 | -0.669 | -0.198 | -0.224 | -0.512 | -0.67 | –
9 | ATACGTAGGTTATCGGGTCATTCAGTTTGCGCAT | 3.06 | 3.95 | 1.74 | 0.954 | 2.79 | 3.74 | 8.01 | 3.84 | 0.759 | 2.59 | 2.77 | 3.41 | 2.36 | 1.77 | 3.41 | 3.18 | 2.93 | 3.86 | –
10 | CCTTCTGGGCCATTCAGAGGTCATTGATCATATG | 4.48 | 3.89 | -0.117 | 0.751 | 2.03 | 4.77 | 2.46 | 4.25 | 0.112 | 3.25 | 4.13 | 4.56 | 3.3 | 1.38 | – | 3.31 | 1.51 | 3.47 | 4.01
11 | CCTTACGGGTCGCTGACAGGTTATAGCATTTGGA | 0.346 | 0.0988 | -0.356 | -0.76 | 0.641 | 1 | -0.0348 | 1.68 | -0.0216 | 1.18 | 1.02 | 2.45 | 1.01 | 0.55 | 1.78 | 0.913 | -0.259 | 0.138 | –
12 | CCTACTGGGCCACGTAAGGTCATTGATTCAGTGA | 5.56 | 5.43 | 0.00703 | -0.733 | 1.14 | 4.38 | 1.49 | 3.25 | 0.62 | 3.02 | 3.87 | 3.33 | 3.01 | 0.502 | 3.33 | – | 4.46 | 2.84 | 3.69
13 | GATACAGGGTGAGCTAGAGGCCAGAGTATGGAAA | 0.274 | 0.614 | -0.0983 | -0.828 | -0.261 | -0.31 | -0.845 | 0.0105 | -0.483 | 0.744 | 0.626 | 2.08 | 0.586 | -0.965 | 0.342 | – | -0.562 | -0.731 | –
14 | CATAGTTGGTCAAGGTCACACACGCTATAGGTAC | 1.92 | 3.93 | 1.23 | 1.92 | 3.69 | 4.35 | 2.19 | 4.44 | 1.85 | 4.04 | 4.31 | 4.62 | 4.62 | 2.04 | 4.73 | 4.18 | 4.02 | 3.8 | –
15 | CAAACTAGGTCACGAAAGGTCAAAATCGAATGAC | 8.56 | 8.77 | 2.54 | 2.48 | 5.97 | 6.92 | 3.06 | 7.6 | 4.93 | 5.41 | 5.7 | 7.53 | 8.09 | 2.25 | 8.44 | 4.89 | 2.42 | 3.13 | –
